Assay results taken from PubChem BioAssay (NCATS).
Results filed as inconclusive are left out. The source made the active and inactive calls. Calls come from the whole dose curve; as a rule, active = well fitted inhibition curve with a large enough effect; inconclusive = small, poorly fitted or top-dose-only effect; inactive = flat fitted curve, though single readings scatter.

How the values were obtained:
Assay in all cases: qHTS profiling for inhibitors of Plasmodium falciparum proliferation (AID 504749); note: nearly all actives have a fitted effect of over 60% in size
3D7 = details: P. falciparum in erythrocytes, SYBR Green DNA, 72 h; series mostly up to 28.7 µM
Outline: (§1)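 P. falciparum-infected erythrocytes (0.3% parasitemia, 2.5% hematocrit) incubated with compound 72 h at 37 C, 5% CO2. Parasite DNA detected by SYBR Green after lysis, overnight at room temperature; normalised to 0.29 uM artemisinin and DMSO.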

ATS189 = details: P. falciparum in erythrocytes, SYBR Green DNA, 72 h; series mostly up to 28.7 µM
Outline: as §1

CP185 = details: P. falciparum in erythrocytes, SYBR Green DNA, 72 h; series mostly up to 28.7 µM
Outline: as §1

CP192 = details: P. falciparum in erythrocytes, SYBR Green DNA, 72 h; series mostly up to 28.7 µM
Outline: as §1

CP194 = details: P. falciparum in erythrocytes, SYBR Green DNA, 72 h; series mostly up to 28.7 µM
Outline: as §1

CP201 = details: P. falciparum in erythrocytes, SYBR Green DNA, 72 h; series mostly up to 28.7 µM
Outline: as §1

CP237 = details: P. falciparum in erythrocytes, SYBR Green DNA, 72 h; series mostly up to 28.7 µM
Outline: as §1

CP238 = details: P. falciparum in erythrocytes, SYBR Green DNA, 72 h; series mostly up to 28.7 µM
Outline: as §1

CP247 = details: P. falciparum in erythrocytes, SYBR Green DNA, 72 h; series mostly up to 28.7 µM
Outline: as §1

CP265 = details: P. falciparum in erythrocytes, SYBR Green DNA, 72 h; series mostly up to 12.8 µM
Outline: as §1

CP268 = details: P. falciparum in erythrocytes, SYBR Green DNA, 72 h; series mostly up to 28.7 µM
Outline: as §1

CP286 = details: P. falciparum in erythrocytes, SYBR Green DNA, 72 h; series mostly up to 28.7 µM
Outline: as §1

CP305 = details: P. falciparum in erythrocytes, SYBR Green DNA, 72 h; series mostly up to 28.7 µM
Outline: as §1

DIV30 = details: P. falciparum in erythrocytes, SYBR Green DNA, 72 h; series mostly up to 28.7 µM
Outline: as §1

GB4 = details: P. falciparum in erythrocytes, SYBR Green DNA, 72 h; series mostly up to 28.7 µM
Outline: as §1

HB3 = details: P. falciparum in erythrocytes, SYBR Green DNA, 72 h; series mostly up to 28.7 µM
Outline: as §1

P94_40 = details: P. falciparum in erythrocytes, SYBR Green DNA, 72 h; series mostly up to 28.7 µM
Outline: as §1

PC49 = details: P. falciparum in erythrocytes, SYBR Green DNA, 72 h; series mostly up to 28.7 µM
Outline: as §1

TAB109 = details: P. falciparum in erythrocytes, SYBR Green DNA, 72 h; series mostly up to 12.8 µM
Outline: as §1

TAB113 = details: P. falciparum in erythrocytes, SYBR Green DNA, 72 h; series mostly up to 28.7 µM
Outline: as §1

Measured: Potency

C[C@H]1CN(C2CCC(C#N)(c3ccc(F)cc3)CC2)CC[C@@]1(C(=O)O)c1ccccc1 (stereo not given in full)
inactive: all assays above

N[C@H]1C[C@H]1c1ccccc1
inactive: all assays above
